Measurements from the supplement of paper PMC6555819.

Tests used:
Assay in all cases: PBM binding z-score (relative to random genomic background probes); higher = stronger binding; sequences stand for … in GC…GCGATTGACAGCGTAGAATGAAGG
[1] = tested on: PPARg:RXRa DBDmut IVT, anti-RXR (DBD mutation: RXRa K156A/R161A, NR concentration 270 nM, RXRa partner concentration 90 nM)
Procedure, shortened: (§1)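 Probes were double-stranded and carried 34-nt variable regions with direct-repeat seeds, single-nucleotide variants, half-site ablations and random human genomic background sequences, printed on custom Agilent 4×180K protein-binding microarrays. Arrays were incubated 1 h with ligand-free nuclear receptor dimers in PBS pH 7.4, 2% milk, 0.02% Triton X-100, 1 mM DTT, 0.2 mg/mL BSA and 0.4 mg/ml salmon testes DNA. Antibodies against each partner (one per run) detected binding, and scanned fluorescence was regression-normalized. Binding z-scores use the random background probes as reference.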

[2] = tested on: PPARg:RXRa IVT, anti-PPARg (NR concentration 270 nM, RXRa partner concentration 90 nM)
Procedure, shortened: as §1

[3] = tested on: PPARg DBDmut:RXRa IVT, anti-PPARg (DBD mutation: PPARg1 K132A/R137A, NR concentration 270 nM, RXRa partner concentration 90 nM)
Procedure, shortened: as §1

[4] = tested on: PPARg DBDmut IVT, anti-PPARg (DBD mutation: PPARg1 K132A/R137A, NR concentration 270 nM)
Procedure, shortened: as §1

[5] = tested on: PPARg homodimer (NR concentration 180 nM)
Procedure, shortened: as §1

[6] = tested on: PXR:RXRa (NR concentration 270 nM, RXRa partner concentration 90 nM)
Procedure, shortened: as §1

[7] = tested on: PXR homodimer (NR concentration 270 nM)
Procedure, shortened: as §1

[8] = tested on: RARa:RXR (NR concentration 270 nM, RXRa partner concentration 90 nM)
Procedure, shortened: as §1

[9] = tested on: RARa homodimer (NR concentration 270 nM)
Procedure, shortened: as §1

[10] = tested on: RARb:RXRa (NR concentration 270 nM, RXRa partner concentration 90 nM)
Procedure, shortened: as §1

| Sequence | PBM binding z-score [1] | PBM binding z-score [2] | PBM binding z-score [3] | PBM binding z-score [4] | PBM binding z-score [5] | PBM binding z-score [6] | PBM binding z-score [7] | PBM binding z-score [8] | PBM binding z-score [9] | PBM binding z-score [10] |
| --- | --- | --- | --- | --- | --- | --- | --- | --- | --- | --- |
| CCGACTGGGGCAAAGGTTACCAAACTCAGTACGA | 4.42 | 6.14 | -0.923 | -0.533 | 1.38 | 2.51 | -0.494 | 4.11 | 0.0196 | 2.52 |
| TCTTGTAGATCAAAGGTTGAGAAAGCCGAAGCCT | 2.32 | 2.51 | 0.407 | -0.0322 | -0.0761 | 0.618 | -0.464 | 1.05 | -0.393 | 0.592 |
| TCATATAGGTAAATGCTAGGTGAGAGTCCGATCT | 3.83 | 2.57 | 0.808 | 0.825 | 0.0695 | 0.187 | 0.158 | 0.343 | 0.662 | 0.218 |
| ATTAGCAGGCCAAGGGTCACTCAAGATTAGTCCG | 0.795 | 3.76 | 0.0508 | 0.161 | 1.61 | 3.2 | -0.179 | 4.06 | 0.0408 | 3.62 |
| GGAACGAGGGCATTAGAGTTGATAGCATGGCGAT | 3.06 | 2.02 | -0.0353 | -0.143 | 0.508 | 3.02 | 0.854 | 0.328 | -0.0747 | 1.79 |
| ATCTCTCGGTAAAGTTCAGTGAAAGATCGATAGA | 0.0239 | 0.915 | 0.801 | 1.45 | 1.63 | 2.11 | 1.75 | 1.59 | 1.08 | 2.84 |
| TCTACTAGTTGAAGGGCAACCGACGAGTCCGTTT | 1.69 | 0.294 | 0.093 | -0.701 | 0.312 | 0.458 | 0.108 | 0.275 | -0.569 | 1.27 |
| CAAATTAGGTCAAGAGGTCAAAGTCCGCTTCCCG | 8.5 | 8.22 | 3.42 | 1.71 | 8.6 | 6.49 | 3.51 | 8.33 | 5.28 | 5.74 |
| CCTACTGGGCGATCAGGTCATTGATATCAACGTT | 1.18 | 1.66 | -0.36 | -0.403 | 0.86 | 1.29 | 0.227 | 1.47 | 0.157 | 1.6 |
| CCGACTGGGGCACAAGGTTACCATAAGCCAGCCC | 3.82 | 4.45 | -0.334 | -0.282 | 1.62 | 0.226 | -0.93 | 0.828 | -0.242 | 1.46 |
| TAGACTAGGTCAGATCGGGCCAGTATACGCTATA | 4.39 | 5.26 | 1.46 | 0.155 | 0.192 | 0.932 | -0.501 | 1.18 | -0.174 | 2.99 |
| TCTATTAGGTGAAGGGCAACCGACGAGTCCGTTT | 5.49 | 4.75 | 1.19 | 0.901 | 1.58 | 0.47 | 0.805 | 0.687 | 0.733 | 2 |
| TCATATATGTAATACAGGTGAAAGTCGGCATCTA | 2.42 | 2.27 | 1.39 | 1.75 | 0.745 | 0.801 | 0.494 | 1.41 | 0.947 | 0.42 |
| TCTAGTTGGTCAAAGCTCACACACTCGAAATGCG | 2.36 | 1.86 | 0.492 | 0.777 | 1.1 | 0.532 | -0.0371 | 0.758 | 0.56 | 1.01 |
| GCAAGTTGGTCAGTAAAAGGTCACACACCGGTCG | 1.27 | 2.7 | 0.611 | 0.159 | 4.55 | 5.2 | 1.01 | 5.84 | 1.75 | 4.17 |
| AGAATGAGGTTATACGTAGATAAGGGAAGAAAGT | 2.89 | 2.2 | 1.07 | 1.1 | 0.963 | 1.17 | 0.795 | 1.65 | 0.439 | 1.37 |
| ATATGTATGTTATCGGGTCATTCAGTTTGCGCAT | 4.28 | 4.3 | 1.17 | 1.83 | 1.39 | 3.37 | 6.74 | 2.59 | 1.05 | 1.98 |
| AGAATGAGGTTACCAAAGATCAGGGATACGCTTG | 3.77 | 3.44 | 1.54 | 0.614 | 0.494 | 1.38 | -0.284 | 2.04 | 0.01 | 1.98 |
| CCAGACAGCTGAGAAGGTAACTCAGCCTCGATTA | -0.628 | -0.629 | -0.497 | -0.867 | 0.219 | -0.733 | 0.0352 | -0.488 | -0.132 | -1.71 |
| GCTGCTAGGTCAGGTAGGTCAGCTAACGGGTACG | 3.3 | 3.37 | -0.274 | -0.592 | 1.34 | 1.65 | -0.0271 | 1.95 | -0.315 | 3.87 |
| ATGGAAAGGTCGAGGTGAGTATAGAGAAAGGGAA | 0.536 | 2.48 | 1.74 | 0.527 | 1.67 | 2.55 | 1.05 | 3.1 | 1.32 | 4.07 |
| CCTACTGTGCCATCAGGTCATTGATATCAACGTT | 4.55 | 4.14 | 2.09 | 1.29 | 2.2 | 2.45 | 1.76 | 2.79 | 2.21 | 2.25 |
| TGAACGAGGTTAAAGATCAGGGAACGTGGCGTCG | 1.29 | 2.81 | 0.475 | -0.0335 | 0.615 | 1.99 | -0.0143 | 2.94 | -0.0319 | 1.95 |
| ATACCAAGGTGATCATGAGGTCGTTGATACTAAC | 0.474 | 1.5 | 0.599 | 0.991 | 0.68 | 3.42 | 1.96 | 2.22 | 0.136 | 1.49 |
